Measurements published in PubChem BioAssay (NCI).
Compounds without any hit were thinned out: in the full panel of roughly 83,000, 20% have a hit.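 Cell lines were cultured in 96-well plates, exposed to a single compound concentration, and assessed for percent growth 48 hours later.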 Unmarked numbers belong to inactive results. Activity calls are given as the source filed them. How the source made its calls: active means growth percent below 10; inactive means the rest.

How the values were obtained:
Assay in all cases: NCI-60 one-dose screen, 48 h (100 = growth as untreated, 0 = no growth, -100 = all killed)
Settings in all cases: 10 µM unless noted
DU-145 prostate = tested on: DU-145 prostate
K-562 leukemia = tested on: K-562 leukemia
MALME-3M melanoma = tested on: MALME-3M melanoma
MDA-MB-231 breast = tested on: MDA-MB-231 breast
RXF 393 renal = tested on: RXF 393 renal
SF-268 CNS = tested on: SF-268 CNS
SF-295 CNS = tested on: SF-295 CNS
SF-539 CNS = tested on: SF-539 CNS
UACC-257 melanoma = tested on: UACC-257 melanoma
M14 melanoma = tested on: M14 melanoma

SMILES	growth (DU-145 prostate)	growth (K-562 leukemia)	growth (MALME-3M melanoma)	growth (MDA-MB-231 breast)	growth (RXF 393 renal)	growth (SF-268 CNS)	growth (SF-295 CNS)	growth (SF-539 CNS)	growth (UACC-257 melanoma)	growth (M14 melanoma)
O=C1C2C(c3cccs3)C=C(c3ccc(Cl)cc3)N2C(=S)N1c1ccccc1 (stereo not given)	110%	101%	115%	86.3%	102%	96.7%	104%	93%	105%	101%
c1ccc(-c2nc(N3CCNCC3)c3oc(-c4ccccc4)nc3n2)cc1	-55.4% (active)	2.28% (active)	-93.9% (active)	-87.1% (active)	-81.4% (active)	-48.8% (active)	-73.6% (active)	-95.9% (active)	101%	-60.3% (active)
CN1CCN(Cc2ccc(NC(=O)c3cc(C#Cc4cnc(N)c5ncccc45)n(C)n3)cc2C(F)(F)F)CC1	83.9%	1.62% (active)	79.9%	102%	69.3%	102%	102%	70.5%	102%	113%
Cc1nc2ccccc2c(/C=C/c2ccc(Br)cc2)c1C(=O)/C=C/c1ccccc1	-3.75% (active)	7.54% (active)	-28.4% (active)	11.9%	-71.3% (active)	51.9%	4.22% (active)	-62.7% (active)	-4.07% (active)	6.49% (active)
O=C(Nc1ccc2[nH]ncc2c1)c1csc(Nc2ccccc2)n1	21.4%	20.7%	69%	58.5%	12.9%	56.6%	22.6%	22.5%	77.2%	24.5%
Cc1ccc(S(=O)(=O)N(CCC(=O)O)c2ccccc2)cc1	111%	93.4%	142%	114%	152%	102%	111%	99.1%	102%	107%
CC1=C(C(=O)c2ccccc2)C(c2ccc3c(c2)OCO3)NC(=S)N1 (stereo not given)	78.7%	24.6%	54.5%	79.1%	59.5%	75.8%	51.2%	36.4%	57.2%	34.6%
O=C(CN1C(=O)NC2NC(=O)NC21)N/N=C/c1cccc([N+](=O)[O-])c1 (stereo not given)	110%	103%	105%	104%	104%	99%	102%	100%	118%	109%
COc1ccc(/C=C2/CCc3cc4ccc(OC)cc4[o+]c32)c(O)c1	76.7%	39.1%	16.9%	36.7%	71.4%	82.2%	106%	109%	87.4%	26%
CCC(C)C(N)C(=O)NC(CC(C)C)C(=O)N1CCCC1C(=O)NC(Cc1c[nH]c2ccccc12)C(=O)NC(CCCCN)C(=O)NC(Cc1c[nH]c2ccccc12)C(=O)N1CCCC1C(=O)NC(Cc1c[nH]c2ccccc12)C(=O)NC(Cc1c[nH]c2ccccc12)C(=O)N1CCCC1C(=O)NC(Cc1c[nH]c2ccccc12)C(=O)NC(CCCNC(=N)N)C(=O)NC(CCCNC(=N)N)C(N)=O (stereo not given)	98.4%	104%	122%	116%	110%	116%	144%	110%	97.8%	108%
CC/C(=C(/c1ccc(Cl)cc1)c1ccc(OCCCN(C)C)cc1)c1ccc(OC)cc1	85.7%	-27.4% (active)	74.1%	76.3%	53.1%	84.2%	88.5%	82.8%	84.7%	32.8%
Cc1cc2c(C(C)C)c(O)c(O)c(/C=N/O)c2c(O)c1-c1c(C)cc2c(C(C)C)c(O)c(O)c(/C=N/O)c2c1O	-93.8% (active)	-9.09% (active)	51%	25.5%	-1.98% (active)	26.3%	16.7%	-11.3% (active)	11.6%	7.91% (active)
CC(CN)[C@@H]1CC[C@]2(CO)CC[C@]3(C)[C@H](CC[C@@H]4[C@@]5(C)CCC(NCCO)C(C)(C)[C@@H]5CC[C@]43C)[C@@H]12 (stereo not given in full)	63.5%	-49.4% (active)	-35.5% (active)	13.6%	58.6%	60.6%	70.9%	65.8%	84.9%	-2.37% (active)
CCCCC/C=C/CCC(=O)N[C@H]1[C@H](Oc2c3cc4cc2Oc2ccc(cc2Cl)[C@@H](O[C@@H]2O[C@H](CO)[C@@H](O)[C@H](O)[C@H]2NC(C)=O)[C@@H]2NC(=O)[C@H](NC(=O)[C@@H]4NC(=O)[C@H]4NC(=O)[C@@H](Cc5ccc(c(Cl)c5)O3)NC(=O)[C@@H](N)c3ccc(O)c(c3)Oc3cc(O)cc4c3)c3ccc(O)c(c3)-c3c(O[C@H]4O[C@H](CO)[C@@H](O)[C@H](O)[C@@H]4O)cc(O)cc3[C@H](C(=O)O)NC2=O)O[C@H](CO)[C@H](O)[C@@H]1O	112%	98.6%	108%	100%	112%	98.5%	94.8%	110%	89.4%	109%
Cn1cc(-c2nc(-c3c[nH]c4ccncc34)cs2)c2cc(F)ccc21	-98.1% (active)	-53.6% (active)	-88.9% (active)	-90.7% (active)	-94.7% (active)	-80.1% (active)	-85.9% (active)	-97.1% (active)	-73.1% (active)	-87.3% (active)
O=C1NC(=O)C(=Cc2cc(-c3ccc(Cl)cc3)n(-c3ccccc3)n2)C(=O)N1	105%	90.6%	99.2%	99.8%	86%	105%	93.8%	96.5%	101%	93.1%
O=C(Nc1cccc(Cl)c1)Oc1c(Cl)c(Cl)c(Cl)c(Cl)c1Cl	95.6%	98.6%	101%	94.3%	117%	95.9%	90%	95.3%	110%	97.3%
Clc1nc(N2CCC[N+]3(CC2)CC[N+]2(CCCNCC2)CC3)nc(N2CCC[N+]3(CC2)CC[N+]2(CCCNCC2)CC3)n1 (stereo not given)	91%	104%	3.84% (active)	86.5%	100%	76.8%	104%	87.5%	81.3%	103%
O=C1c2ccccc2C(=O)c2cc(Cn3c[n+](Cc4ccc5ccccc5c4)c4ccccc43)ccc21	83.1%	17.6%	48%	26.2%	62.6%	49.3%	82.2%	70.6%	42.9%	38.7%
COc1cc(OCc2cccc(-c3ccc4c(c3)OCCO4)c2C)cc(OC)c1C=O	77.8%	29.9%	58.9%	64.8%	74.2%	70.3%	72.1%	77.9%	42.3%	59.2%
N=C(N)c1ccc(-c2ccc(-c3ccccc3)s2)nc1	92.1%	14.5%	101%	86.1%	87.2%	93.8%	88%	88.2%	96%	88.7%
